Assay results: article PMC4336329 (PLoS ONE, 2015)
About 14,000 (4.5%) of roughly 310,000 compounds showed an effect of 50% or more. The effect is printed as a negative number. The list comes from a sample in which strong results are over-represented; it also holds similar structures and randomly drawn compounds.

What follows are compounds tested against human ether-à-go-go-related gene (hERG) potassium channel (human, UniProt Q12809) (assay: primary screen, population patch clamp on CHO cells stably expressing hERG; higher = less effect of the substance).
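Also: peak tail current of the secondary pulse compared with the same well before compound.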

Chain of human ether-à-go-go-related gene (hERG) potassium channel (Q12809 whole entry, looked up): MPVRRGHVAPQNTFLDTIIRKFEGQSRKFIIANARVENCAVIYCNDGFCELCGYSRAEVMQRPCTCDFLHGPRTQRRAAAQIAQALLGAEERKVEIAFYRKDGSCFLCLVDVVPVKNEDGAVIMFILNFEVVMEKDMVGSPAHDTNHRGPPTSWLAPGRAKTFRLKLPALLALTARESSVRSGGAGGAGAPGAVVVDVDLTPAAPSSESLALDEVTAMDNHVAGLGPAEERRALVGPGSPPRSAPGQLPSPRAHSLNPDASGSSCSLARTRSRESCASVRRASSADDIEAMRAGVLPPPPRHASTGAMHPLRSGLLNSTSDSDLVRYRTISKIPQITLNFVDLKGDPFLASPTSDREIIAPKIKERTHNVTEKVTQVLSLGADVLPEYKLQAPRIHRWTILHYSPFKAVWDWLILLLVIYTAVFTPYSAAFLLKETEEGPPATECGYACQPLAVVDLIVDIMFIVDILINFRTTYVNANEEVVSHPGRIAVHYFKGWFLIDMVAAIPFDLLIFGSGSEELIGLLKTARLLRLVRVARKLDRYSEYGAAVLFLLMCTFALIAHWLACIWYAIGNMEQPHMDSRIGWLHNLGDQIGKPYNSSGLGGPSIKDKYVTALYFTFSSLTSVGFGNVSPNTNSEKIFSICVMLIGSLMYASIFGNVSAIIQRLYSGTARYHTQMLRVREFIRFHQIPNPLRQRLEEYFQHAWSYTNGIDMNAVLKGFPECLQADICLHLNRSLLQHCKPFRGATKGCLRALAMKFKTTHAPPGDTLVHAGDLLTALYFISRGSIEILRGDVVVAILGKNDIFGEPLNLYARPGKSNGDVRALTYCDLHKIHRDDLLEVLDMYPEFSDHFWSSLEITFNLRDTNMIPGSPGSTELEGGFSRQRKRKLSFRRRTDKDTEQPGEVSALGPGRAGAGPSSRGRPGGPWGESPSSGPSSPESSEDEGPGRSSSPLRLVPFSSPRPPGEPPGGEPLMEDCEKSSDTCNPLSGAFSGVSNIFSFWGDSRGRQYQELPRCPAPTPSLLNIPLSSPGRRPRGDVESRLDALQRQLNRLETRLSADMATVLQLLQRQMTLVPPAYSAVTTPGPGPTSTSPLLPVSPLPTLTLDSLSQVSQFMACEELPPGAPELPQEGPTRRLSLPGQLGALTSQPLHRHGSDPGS

Structure (SMILES)	hERG current change (%, negative = inhibition) at 10uM [%]
Cc1nnc2sc(-c3ccc(-c4ccc(Cl)c(C(F)(F)F)c4)o3)nn12	3.66
Cc1c(C)n(-c2ccccc2)c2ncnc(NCCCN(C)C)c12	0.841
Clc1ccc(Nc2nc(NCCN3CCOCC3)nc(N3CCOCC3)n2)cc1	-56
COCCSc1ccccc1C(=O)N1CCN(c2ccccc2OC)CC1	8.73
N#CC(C(=O)NC1CC1)c1nc2ccccc2nc1N1CCN(C/C=C/c2ccccc2)CC1 (stereo not shown)	-58.9
Cc1cc(C)cc(NC(=O)CCN2CCCC2)c1	-15.8
COc1ccc(NC(C)=O)cc1CNC(=O)CN1CCOCC1	19.1
CCCCCCCC(=O)N1c2ccccc2NC(=O)C1CC(=O)Nc1ccc(C(=O)O)cc1 (stereo not shown)	13.6
O=C(OCCCOC(=O)c1ccc(O)cc1)c1ccc(O)cc1	-17.3
O=C(CNC(=S)N(Cc1ccccc1F)C1CCCCC1)NCCN1CCOCC1	43.3
Cc1cc(N=NC(=O)c2ccccc2)ccc1O	4.74
O=C(c1ccc2ccccc2n1)N1CCN(c2ccccc2)CC1	-3.81
COc1cccc(NC(=O)CSc2nnc(-c3ccoc3C)n2CC2CCCO2)c1 (stereo not shown)	-1.09
Cc1ccc(C(CNS(=O)(=O)c2ccc(F)cc2C)N2CCN(C)CC2)cc1 (stereo not shown)	-57
CC(C)CCN1CCN(Cc2cccn2-c2nccs2)CC1CCO (stereo not shown)	-52.1
Cc1ccccc1NC(=S)N(CCN(C)C)C(C)c1ccccn1 (stereo not shown)	-8.78
Cc1c(/C=N/NC(=O)CNc2ccccc2)c2ccccn2c1C(=O)c1ccncc1	0.0344
COc1ccc(C(=O)OCC(=O)NCC2CCCO2)cc1 (stereo not shown)	17.7
Cc1ccn2c(-c3csc(NCc4ccccc4)n3)c(C)nc2c1.Cl	-72.4
O=C(CN1CCC(C(=O)c2cccc(Cl)c2)CC1)Nc1ccc(C(=O)O)cc1	16
CCOC(=O)c1cnc(SCC(=O)Nc2ccc(NC(C)=O)c(OC)c2)nc1N	2.44
Cc1ccc(C(C)C)cc1OCCCCN1CCCC1	-49
O=C(Cc1c[nH]c2ccccc12)Nc1nccs1	0.956

Structure (SMILES)	hERG current change (%, negative = inhibition) at 10uM [%]
Cc1cc(C)nc(Sc2nc(Nc3ccccc3)nc(Sc3nc(C)cc(C)n3)n2)n1	-4.94
CCC1=Nc2cc(C(=O)NCCN3CCCC3)ccc2Sc2ccc(C)cc21	-29
CCCn1nnnc1NC(=O)c1ccc(C)cc1Cl	5.02
O=C(c1ccccc1Br)N1CCN(c2ccc([N+](=O)[O-])c(N3CCOCC3)c2)CC1	-11.5
Cl.Nc1ccc(N2CCN(CCCCN3C(=O)C4CCCN4C3=O)CC2)cc1.O (stereo not shown)	-9.33
COc1ccccc1-n1cc(CN2CCCC(CO)(Cc3cccc(Cl)c3)C2)cn1 (stereo not shown)	-49.5
COc1ccc2nc(C)cc(Nc3ccc(N4CCOCC4)cc3)c2c1.Cl	-60.9
CC(=O)Nc1ccccc1C(=O)OCc1ccccc1F	3.58
O=C(NCc1cccc(Br)c1)c1cc(-c2ccccc2)nn1CC1CC(c2cccc([N+](=O)[O-])c2)=NO1 (stereo not shown)	-0.929
O=C(c1cc2c(s1)CCC2)N1C(=O)c2ccccc2S1(=O)=O	12.9
Cc1c(C(=O)N(CC(C)C)c2c(N)n(Cc3ccccc3)c(=O)[nH]c2=O)sc2nc3n(c(=O)c12)CCC3	7.27
Cc1ccccc1Nc1nc(N)nc(CN2CCN(Cc3ccc4c(c3)OCO4)CC2)n1	-68
O=C(NC1CCSc2ccccc21)c1cc(S(=O)(=O)N2CCOCC2)ccc1Cl (stereo not shown)	-18
CC1CCCN(C(=O)CCc2ccccc2)C1 (stereo not shown)	-5.7
O=C(Nc1c2c(nn1-c1ccccc1)CS(=O)(=O)C2)c1ccccc1Br	-0.51
COc1cc(OC)c2ccc(=O)oc2c1C(CC(=O)N1CCCC1)c1ccc(N(C)C)cc1 (stereo not shown)	10.2
Cc1ccc(S(=O)(=O)NCc2ccc(N3CCN(C(=O)OC(C)(C)C)CC3)cc2)cc1	9.55
Cn1c(CS(=O)Cc2c(Cl)cccc2Cl)nnc1SCc1ccc(Cl)cc1 (stereo not shown)	-56.2
CN1CCN(CCCNC(=O)c2ccc(Cn3c(=S)[nH]c4ccc(Br)cc4c3=O)cc2)CC1	17.4
CCCCN=C1NN=C(c2cccc([N+](=O)[O-])c2)CS1.Cl	-4.82
COc1cc2c(cc1NC(=O)COC(=O)CNS(=O)(=O)c1ccc(C)cc1)oc1ccccc12	1.63
Cn1c(=O)[nH]c(=O)c2c1nc(OC(=O)c1ccccc1)n2CC(O)COc1ccccc1 (stereo not shown)	23.2
CC(C(=O)Nc1ccc(Cl)cc1Cl)N1CC=C(c2ccccc2)CC1 (stereo not shown)	-28.1

Structure (SMILES)	hERG current change (%, negative = inhibition) at 10uM [%]
Br.CCCCCCn1ccc(=N)cc1	1.66
CCN(CC)CCn1c(=N)n(CC(O)COc2ccccc2)c2ccccc21.Cl (stereo not shown)	-52.1
CC(C)c1ccc(OCC(=O)Nc2ccc(S(=O)(=O)Nc3ccccn3)cc2)cc1	10.7
Cl.c1cc(CNC23CC4CC(CC(C4)C2)C3)ccn1	-20.2
COc1ccc(OC)c(S(=O)(=O)N2CCCC(C(=O)NCCN3CCOCC3)C2)c1 (stereo not shown)	21.2
Cc1ccc(S(=O)(=O)N2CCN(CC(=O)N/N=C/c3ccc(C)o3)CC2)cc1	-38.9
CN(C)Cc1c(O)ccc2c(=O)c(-c3ccc(Cl)cc3)coc12	-9.92
Cc1ccccc1NC(=S)N1CCN(Cc2ccc3c(c2)OCO3)CC1	-10.3
CCOc1ccc(S(=O)(=O)N2CCOCC2)cc1NC(=O)CSCC(=O)Nc1ccc(C)cc1	-18.2
Cc1ccc(C(=O)N2N=C(c3ccc(NS(C)(=O)=O)cc3)CC2c2cccs2)cc1 (stereo not shown)	-23.1
O=C(COc1ccccc1O)Nc1ccc(Cl)cc1	5.23
CCN(CC)CCNC(=O)c1cc2c(s1)-c1ccccc1SC2	-77.8
CCOC(=O)C1(CC2CCCCO2)CCN(S(=O)(=O)c2ccccc2)CC1 (stereo not shown)	9.64
O=c1c2c3c(sc2n(CCN2CCCCC2)c(=O)n1Cc1ccco1)CCCCC3	-69.1
CC[n+]1c(/C=C/N(C)c2ccccc2)n(-c2ccccc2)c2ccc(-c3nc4ccccc4s3)cc21.[I-]	-81.1
CCc1cccc(CC)c1NC(=O)COc1ccccc1C(=O)c1cc(C#N)c(=O)n(C2CCCCC2)c1	14.4
Cc1ccc(NC(=O)C2(N3CCC3=O)CCCCC2)cc1	6.92
CN(Cc1ccc(F)cc1)C(=O)c1sccc1-c1ccccc1	0.217
Cc1cc(C)n(-c2nc(C)nc(NCc3ccccc3)n2)n1	-86.9
Cc1ccc(CSc2nnc(-c3ccncc3)n2C)cc1	4.36
Cc1ccc(C(=O)N/N=C2\CCSC2)cc1[N+](=O)[O-]	-2.95
CS(=O)(=O)c1ccc(-c2cccc(NC(=O)COc3ccccc3)c2)nn1	-3.45
COC(=O)c1c(NC(=O)C2(C)Cc3ccccc3C(=O)O2)sc2c1CCCC2 (stereo not shown)	12.7

Structure (SMILES)	hERG current change (%, negative = inhibition) at 10uM [%]
COc1cccc(CN(C)CC2CCCN(CCc3ccccc3C)C2)c1 (stereo not shown)	-109
Cn1c(CN2CCCCC2)nc2cc(NS(=O)(=O)c3ccc(F)cc3)ccc21	-54.2
COc1cc(/C=N/NC(=O)c2cccc(NC(=O)c3ccccc3C)c2)ccc1O	-48.4
CCCCCn1ccc(=N)cc1.I	11.7
Cc1ccc(NC(=O)O/N=C/c2cccc([N+](=O)[O-])c2)cc1	-15.8
O=C(Cn1cnc2ccccc21)N/N=C/C(Br)=C/c1ccccc1	5.98
Cc1ccc2c(c1)C(c1ccccc1)N(C(=O)CC(C)C)CC(=O)N2 (stereo not shown)	-28.5
CCOc1ccc(CCNC(=O)c2cnccn2)cc1OCC	11.1
Cc1ccc(CNC(=O)c2csc3c2CCCCC3)cc1	2.19
CCN(CC)CCN(C(=O)Cn1nnc(-c2ccc(C)o2)n1)C(C(=O)NC(C)(C)C)c1cccs1 (stereo not shown)	-41.6
O=C(Nc1ccccc1F)c1ccc(CN2CCN(c3ccccc3)CC2)cc1	-70.7
OCCC1CN(Cc2ccc3c(c2)CCO3)CCN1C1CCCC1 (stereo not shown)	-12.7
OCC1(Cc2ccccc2)CCN(Cc2cnn(-c3ccccc3F)c2)CC1	-41.9
Cc1cccc(C)c1NC(=O)CN1CCc2ccccc2C1	8.31
COc1cc(CN2CCN(c3ccccc3F)CC2)c([N+](=O)[O-])cc1OC	-27.4
COc1cc(C(CCN2CCN(c3ccccc3)CC2)c2c(OC)cc(OC)c3c(C)cc(=O)oc23)cc(OC)c1OC (stereo not shown)	-6.01
O=C(c1ccncc1)N1CCCC(N2CCN(c3ccc(F)cc3)CC2)C1 (stereo not shown)	-44.6
COc1ccccc1NC(=O)c1ccc(N)cc1	5.63
CCN(C(=O)COC(=O)c1cc(S(=O)(=O)N2CCOCC2)c(Cl)cc1Cl)C1CCS(=O)(=O)C1 (stereo not shown)	9.86
O=C(CCNC(=O)c1ccco1)Nc1ccc(OC(F)F)cc1	-23.8
CC(Sc1nnc(-c2ccncc2)n1C)C(=O)NCC1CCCO1 (stereo not shown)	4.42
Cc1cc(NC(=O)CSc2nnc(-c3ccc(Br)o3)n2Cc2ccccc2)no1	-51.2
